# Measurements from PMC7862700, “An all-to-all approach to the identification of sequence-specific readers for epigenetic DNA modifications on cytosine”.
# Legend:
# Test in all cases: DAPPL (digital affinity profiling via proximity ligation, sequencing); 10 mM Tris-HCl pH 7.5, 50 mM NaCl, 1 mM DTT, 4% glycerol, room temperature, 30 min; GST-TFs on glutathione beads, 16-mer random dsDNA library, 0.1% formaldehyde crosslink after washing; high values mean tight binding
# FEV = biological target: T1, FEV (Homo sapiens, UniProt Q99581 1-238); settings: protein: recombinant; tags: N-terminal GST; dsDNA, one strand shown
# T1 sequence: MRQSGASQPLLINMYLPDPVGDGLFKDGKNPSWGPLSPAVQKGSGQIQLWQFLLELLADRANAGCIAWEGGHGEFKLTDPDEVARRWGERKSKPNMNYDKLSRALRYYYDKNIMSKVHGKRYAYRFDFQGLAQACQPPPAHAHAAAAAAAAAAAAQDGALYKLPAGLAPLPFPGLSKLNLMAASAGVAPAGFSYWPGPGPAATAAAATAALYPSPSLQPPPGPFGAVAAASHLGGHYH
# Outline: (§1)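 GST fusions of human transcription factors were expressed in yeast and captured with glutathione beads. Once given DNA barcodes and pooled alongside a tag-only sample, they were incubated for 30 min at room temperature with 200 nmole of a random double-stranded 16-mer DNA library in Tris/NaCl/DTT/glycerol buffer, then washed, crosslinked (0.1% formaldehyde), proximity-ligated, PCR-amplified and sequenced on an Illumina NextSeq500. The binding signal of each hexamer is its read frequency for a factor divided by its frequency for the tag-only sample.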
# ETV5 = ETV5 (Homo sapiens, UniProt P41161 1-510); settings: protein: recombinant; tags: N-terminal GST; dsDNA, one strand shown
# Sequence of ETV5 (P41161 whole entry): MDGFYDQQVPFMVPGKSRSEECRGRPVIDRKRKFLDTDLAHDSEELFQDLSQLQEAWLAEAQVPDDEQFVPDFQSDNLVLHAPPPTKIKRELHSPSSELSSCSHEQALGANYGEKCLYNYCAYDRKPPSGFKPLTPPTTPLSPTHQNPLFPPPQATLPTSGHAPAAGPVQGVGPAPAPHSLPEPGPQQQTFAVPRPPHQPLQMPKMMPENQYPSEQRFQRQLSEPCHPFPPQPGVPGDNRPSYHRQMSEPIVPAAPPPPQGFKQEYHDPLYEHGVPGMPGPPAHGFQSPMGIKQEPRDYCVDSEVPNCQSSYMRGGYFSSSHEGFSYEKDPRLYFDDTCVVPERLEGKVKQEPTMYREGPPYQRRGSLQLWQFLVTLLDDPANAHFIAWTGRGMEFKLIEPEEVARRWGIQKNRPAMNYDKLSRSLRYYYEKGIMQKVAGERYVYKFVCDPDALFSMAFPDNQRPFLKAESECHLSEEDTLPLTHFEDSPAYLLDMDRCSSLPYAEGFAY
# Outline: as §1
# HSF1 = HSF1 (Homo sapiens, UniProt Q00613 1-529); settings: protein: recombinant; tags: N-terminal GST; chain copies: 3; dsDNA, one strand shown
# Sequence of HSF1 (Q00613 whole entry): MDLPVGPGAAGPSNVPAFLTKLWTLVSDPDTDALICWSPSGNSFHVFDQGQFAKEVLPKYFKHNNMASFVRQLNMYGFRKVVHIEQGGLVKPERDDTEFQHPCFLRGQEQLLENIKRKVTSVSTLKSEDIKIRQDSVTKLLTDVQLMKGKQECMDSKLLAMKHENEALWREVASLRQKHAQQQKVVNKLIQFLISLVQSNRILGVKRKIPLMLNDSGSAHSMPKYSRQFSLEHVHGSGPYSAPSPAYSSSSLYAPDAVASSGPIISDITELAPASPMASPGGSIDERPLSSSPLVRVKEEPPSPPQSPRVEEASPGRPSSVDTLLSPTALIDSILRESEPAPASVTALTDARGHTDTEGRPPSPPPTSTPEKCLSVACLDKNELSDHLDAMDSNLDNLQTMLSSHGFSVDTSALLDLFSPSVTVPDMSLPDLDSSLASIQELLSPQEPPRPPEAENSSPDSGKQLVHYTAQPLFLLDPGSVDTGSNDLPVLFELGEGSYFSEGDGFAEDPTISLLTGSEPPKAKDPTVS
# Outline: as §1
# SPIC = biological target: T2, SPIC (Homo sapiens, UniProt Q8N5J4 1-248); settings: protein: recombinant; tags: N-terminal GST; dsDNA, one strand shown
# T2 sequence: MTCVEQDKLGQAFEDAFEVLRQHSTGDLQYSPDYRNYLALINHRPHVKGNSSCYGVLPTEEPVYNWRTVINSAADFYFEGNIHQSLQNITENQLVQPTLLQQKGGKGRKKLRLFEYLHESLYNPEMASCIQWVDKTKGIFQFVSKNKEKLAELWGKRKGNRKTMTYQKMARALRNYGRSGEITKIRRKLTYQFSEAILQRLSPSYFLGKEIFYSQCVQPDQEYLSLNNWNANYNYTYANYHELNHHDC
# Outline: as §1
# ELF4 = ELF4 (Homo sapiens, UniProt Q99607 1-663); settings: protein: recombinant; tags: N-terminal GST; dsDNA, one strand shown
# Sequence of ELF4 (Q99607 whole entry): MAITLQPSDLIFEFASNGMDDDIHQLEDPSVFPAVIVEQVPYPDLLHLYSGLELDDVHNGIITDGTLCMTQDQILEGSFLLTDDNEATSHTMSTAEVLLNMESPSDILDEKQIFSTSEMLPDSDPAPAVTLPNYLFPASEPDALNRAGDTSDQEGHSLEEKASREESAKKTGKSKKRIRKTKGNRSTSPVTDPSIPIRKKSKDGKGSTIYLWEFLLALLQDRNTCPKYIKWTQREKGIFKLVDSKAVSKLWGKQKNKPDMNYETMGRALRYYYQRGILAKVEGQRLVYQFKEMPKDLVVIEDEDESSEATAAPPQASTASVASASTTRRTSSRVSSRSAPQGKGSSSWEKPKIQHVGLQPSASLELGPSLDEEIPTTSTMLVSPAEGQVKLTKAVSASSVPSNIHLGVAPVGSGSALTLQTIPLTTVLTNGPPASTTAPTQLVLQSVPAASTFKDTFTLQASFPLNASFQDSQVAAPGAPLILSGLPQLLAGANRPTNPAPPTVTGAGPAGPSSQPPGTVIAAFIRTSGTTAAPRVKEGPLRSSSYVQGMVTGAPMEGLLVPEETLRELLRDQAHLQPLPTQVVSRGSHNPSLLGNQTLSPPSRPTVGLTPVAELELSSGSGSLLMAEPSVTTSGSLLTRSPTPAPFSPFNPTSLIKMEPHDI
# Outline: as §1
# ELK4 = biological target: T3, ELK4 (Homo sapiens, UniProt P28324-2 1-405); settings: protein: recombinant; tags: N-terminal GST; dsDNA, one strand shown
# T3 sequence: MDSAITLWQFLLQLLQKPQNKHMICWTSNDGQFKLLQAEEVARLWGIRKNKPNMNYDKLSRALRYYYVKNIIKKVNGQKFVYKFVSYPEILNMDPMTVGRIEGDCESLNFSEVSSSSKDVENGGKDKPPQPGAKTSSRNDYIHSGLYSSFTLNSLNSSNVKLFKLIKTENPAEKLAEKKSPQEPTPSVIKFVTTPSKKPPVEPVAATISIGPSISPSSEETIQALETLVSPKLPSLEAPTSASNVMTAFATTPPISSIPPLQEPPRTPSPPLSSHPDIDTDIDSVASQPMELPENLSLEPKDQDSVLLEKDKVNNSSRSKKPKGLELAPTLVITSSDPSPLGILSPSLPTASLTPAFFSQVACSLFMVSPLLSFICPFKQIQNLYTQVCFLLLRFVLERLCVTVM
# Outline: as §1
# ETV2 = biological target: T4, ETV2 (Homo sapiens, UniProt O00321 1-342); settings: protein: recombinant; tags: N-terminal GST; dsDNA, one strand shown
# T4 sequence: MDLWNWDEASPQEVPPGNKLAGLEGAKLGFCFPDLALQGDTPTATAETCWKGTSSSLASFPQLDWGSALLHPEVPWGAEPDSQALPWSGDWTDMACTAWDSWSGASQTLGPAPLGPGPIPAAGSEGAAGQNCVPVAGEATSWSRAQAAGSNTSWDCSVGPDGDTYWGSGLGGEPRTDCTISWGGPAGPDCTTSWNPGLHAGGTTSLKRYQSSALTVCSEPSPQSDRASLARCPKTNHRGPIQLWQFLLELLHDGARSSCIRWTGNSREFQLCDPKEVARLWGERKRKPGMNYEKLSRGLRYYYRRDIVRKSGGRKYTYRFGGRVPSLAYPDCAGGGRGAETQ
# Outline: as §1
# ELF3 = biological target: T5, ELF3 (Homo sapiens, UniProt P78545 1-371); settings: protein: recombinant; tags: N-terminal GST; dsDNA, one strand shown
# T5 sequence: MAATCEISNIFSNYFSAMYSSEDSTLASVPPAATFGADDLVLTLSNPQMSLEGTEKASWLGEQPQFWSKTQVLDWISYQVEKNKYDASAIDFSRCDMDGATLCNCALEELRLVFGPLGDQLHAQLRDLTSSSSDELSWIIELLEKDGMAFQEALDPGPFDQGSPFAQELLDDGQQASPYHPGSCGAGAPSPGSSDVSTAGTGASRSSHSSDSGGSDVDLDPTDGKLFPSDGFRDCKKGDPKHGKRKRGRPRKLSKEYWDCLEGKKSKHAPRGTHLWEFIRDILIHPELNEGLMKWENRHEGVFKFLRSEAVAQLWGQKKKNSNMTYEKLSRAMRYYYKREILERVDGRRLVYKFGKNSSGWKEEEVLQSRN
# Outline: as §1
# CRX = CRX (Homo sapiens, UniProt O43186 1-299); settings: protein: recombinant; tags: N-terminal GST; dsDNA, one strand shown
# Sequence of CRX (O43186 whole entry): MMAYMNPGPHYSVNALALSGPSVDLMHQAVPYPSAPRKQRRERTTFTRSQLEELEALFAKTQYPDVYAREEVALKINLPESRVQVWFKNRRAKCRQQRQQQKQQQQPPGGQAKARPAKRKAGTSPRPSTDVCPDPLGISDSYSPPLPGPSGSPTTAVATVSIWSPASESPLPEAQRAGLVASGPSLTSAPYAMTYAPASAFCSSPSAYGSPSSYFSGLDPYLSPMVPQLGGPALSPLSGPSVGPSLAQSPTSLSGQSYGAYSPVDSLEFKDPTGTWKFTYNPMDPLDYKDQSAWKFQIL
# Outline: as §1
sequence,measurement,setting,value
TTTACT,binding signal,FEV,"1.41 fold enrichment (6-mer frequency, TF over GST control)"
same,binding signal,ETV5,"1.44 fold enrichment (6-mer frequency, TF over GST control)"
same,binding signal,HSF1,"1.69 fold enrichment (6-mer frequency, TF over GST control)"
same,binding signal,SPIC,"1.44 fold enrichment (6-mer frequency, TF over GST control)"
same,binding signal,ELF4,"1.5 fold enrichment (6-mer frequency, TF over GST control)"
same,binding signal,ELK4,"1.66 fold enrichment (6-mer frequency, TF over GST control)"
same,binding signal,ETV2,"1.29 fold enrichment (6-mer frequency, TF over GST control)"
same,binding signal,ELF3,"1.65 fold enrichment (6-mer frequency, TF over GST control)"
same,binding signal,CRX,"1.95 fold enrichment (6-mer frequency, TF over GST control)"
